# Source: PubChem (several laboratories)
# Hits are enriched below; roughly 1.9% of the tested compounds scored in any of these assays.
# Efa HMGR inh: inhibitors of class II HMG-CoA reductase from Enterococcus faecalis; purified E. faecalis HMGR, NADPH absorbance 340 nm kinetic; AID 1066; hit rate 0.41% among 190,000; inhibition, % at 10 µM;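 active means inhibition above a set limit, the median over all tested compounds plus 3 SD, cut at about 9.5% in these data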;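 further: enzyme runs in reverse so mevalonate oxidation gives rising NADPH absorbance; 0% = complete reaction with DMSO and 100% = background rate lacking mevalonate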
# EP2 antag: inhibitors of human EP2 prostaglandin E2 receptor | inhibition, % at 25 µM | hit rate 0.52% among 260,000 | C6 glioma cells expressing human EP2, cAMP TR-FRET; cells stimulated with saturating PGE2 | P43116;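 active means percent inhibition above 40 after rounding to a whole number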;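 further: rat C6 glioma host cells with rolipram phosphodiesterase inhibitor present; the protocol text gives 20 µM as final concentration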
# Target sequence (P43116 whole entry, looked up): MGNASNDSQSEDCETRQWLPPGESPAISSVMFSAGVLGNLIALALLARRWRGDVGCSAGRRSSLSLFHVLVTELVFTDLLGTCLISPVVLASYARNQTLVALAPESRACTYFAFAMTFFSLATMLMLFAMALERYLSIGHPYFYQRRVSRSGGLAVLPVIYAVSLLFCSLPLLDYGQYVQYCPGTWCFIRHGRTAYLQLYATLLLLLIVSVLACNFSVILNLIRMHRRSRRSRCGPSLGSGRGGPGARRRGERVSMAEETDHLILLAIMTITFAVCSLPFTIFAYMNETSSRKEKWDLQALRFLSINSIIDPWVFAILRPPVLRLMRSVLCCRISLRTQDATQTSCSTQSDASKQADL
# m-calpain inh: inhibitors of pig calpain II | hit rate 0.37% among 220,000 | purified calpain II, fluorogenic peptide substrate, 30 min | inhibition, % at 16 µM;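 active means inhibition above about 50%, limit read from the data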
# EP2 mod: EP2 receptor (human) modulation; hit rate 0.83% among 260,000; induction, % at 25 µM; EP2-expressing cells, cAMP HTRF FRET, PGE2 co-stimulation; AID 940;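 active means compounds whose cAMP rise, as percent of the full-agonist control response, exceeds 60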;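 further: rat C6 glioma line stably carrying human EP2 under a CMV promoter; the protocol text gives 20 µM as final concentration; 100% = response of wells given 1 µM PGE2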
# Furin inh: blocks human furin protease activity | P09958 | purified furin, fluorogenic substrate cleavage | inhibition, % at 20 µM or 30 µM | hit rate 0.061% among 220,000 | AID 463115; in the data active means inhibition above about 25%
# The depositor's hits bear a star; · = no result given; ! = not confirmed by another sample.
SMILES,Efa HMGR inh,EP2 antag,m-calpain inh,EP2 mod,Furin inh
Cc1ccc(NC(=O)c2nc3ncccn3n2)cc1F,·,10,·,-12,·
O=C1CC(c2ccccc2)N1c1ccccc1 (stereo not drawn),3,6,8,26,-28
Cc1ccc2c(c1)cc(C)c1nn(CC(=O)N3CCOCC3)c(=O)n12,·,·,·,-26,·
COc1ccc(/C=C/C(=O)NCCn2c(C)cc3ccccc32)cc1OC,-7,114*,-11,-40,-10
Nc1nc(N2CCOCC2)nc(N(c2ccccc2)c2ccccc2)n1,1,16,12,17,-29
CC1=CC(C)(C)N(C(=O)CSc2nnc(N)s2)c2cc(C)c(C)cc21,-7,3,24,62*,2
COCCn1nnnc1C(c1cc2cc3c(cc2[nH]c1=O)OCCO3)N1CCOCC1 (stereo not drawn),·,9,·,-14,·
COc1ccc(NC(=S)N(CCN2CCOCC2)Cc2ccccc2F)cc1,12*,1,7,-1,-34
CC(C)c1ccccc1NC(=S)NN(Cc1ccccc1)c1ccccc1,-5,8,50*,37,-9
Cc1cccc2c1Sc1ccccc1CC2=O,-1,15,5,64*,-5
COC(=O)CSc1ncc(C#N)c(N)n1,63*,11,-6,37,-14
COc1ccc(-c2nc(N)c3ncn([C@H]4O[C@H](CO)[C@@H](O)[C@@H]4O)c3n2)cc1,·,52*,·,11,·
O=C(Nc1nnc(-c2cccs2)s1)c1ccco1,·,44*,·,4,·
O=C(Cc1ccc(Nc2nc3ccc(Br)cc3[nH]2)cc1)NCCc1cccs1,-4,18,40,20,-16
Cc1csc(NC(=O)c2sc3nc(-c4cccs4)ccc3c2N)n1,-3,64*,-237,-48,-17
O=C(CN1C(=O)c2ccccc2C1=O)Nc1ccc(-c2nc3ccccc3o2)cc1,-1,8,96*,-10,-12
O=C(CCSc1ccccc1)NC(=O)COC(=O)C1CCCCC1,-10,8,60*,-9,-19
C[C@@]1(CCOCc2ccccc2)NC(=O)NC1=O,·,10,·,28,·
CCN1CCN(C(=O)CN(c2ccc(Cl)cc2)S(C)(=O)=O)CC1,·,12,·,-7,·
COc1cccc(OC)c1C(=O)Nc1cc(-c2nc3ccccc3o2)ccc1Cl,·,10,·,-1,·
Cc1cc(N/C=C/C(=O)c2ccc(Br)cc2)no1,-6,10,0,-7,8
CC(C)c1ccc(NC(=O)COc2ccccn2)cc1,-3,95*,19,-17,-4
COCCOC(=O)C1=C(C)NC(SCC(=O)NC(C)(C)C)=C(C#N)C1c1ccco1 (stereo not drawn),-9,37,-10,10,-11
COc1cc(NC(=O)c2cnn3c(C(F)F)cc(C4CC4)nc23)c(OC)cc1Cl,-6,4,-7,19,-10
O=C(Nc1cnn(Cc2ccc(F)cc2)c1)C(c1ccccc1)c1ccccc1,-6,7,53*,14,4
SMILES,Efa HMGR inh,EP2 antag,m-calpain inh,EP2 mod,Furin inh
O=C1Cc2ccccc2Sc2ccc(O)cc21,-3,1,-20,-3,-19
O=S(=O)(NC1(c2ccccc2F)CC1)c1cccc2nsnc12,·,4,·,-52,·
N#C/C(=C\c1ccc([N+](=O)[O-])o1)c1nc2ccccc2[nH]1,-12,69*,-37,-11,-10
Cc1[nH]nc2c1C(c1ccsc1)C1=C(CC(C)(C)CC1=O)N2 (stereo not drawn),15*,7,-336,30,-41
COc1ccc2c(c1OC)C(=O)O[C@@H]2[C@H]1c2c(cc3c(c2OC)OCO3)CCN1C,-11,10,-14,61*!,-9
Cc1nn(Cc2ccc(Cl)cc2Cl)c(C)c1NC(=O)c1nn(C)cc1Cl,-3,5,60*,-11,-19
Cc1n[nH]c(C)c1SCC(=O)Nc1ccc(F)cc1,3,15,-3,11,-15
O=C1COc2ccc(N3C(=O)C=CC3=O)cc2N1,6,46*,-37,-34,-26
Cc1cccc(C)c1NCc1nnc(SCC(=O)Nc2ccc(Br)cc2)n1C,·,17,·,-34,·
O=S(=O)(c1ccc(Cl)cc1)c1cnc(-c2cccnc2)nc1-c1ccccc1,-1,6,-13,22,-22
C/C(=N\NC(=S)NC1CCCCC1)c1c(F)cccc1F,-4,9,8,15,-21
CCOc1ccccc1N1CCN(C(=O)CC(C)(C)C)CC1,11*,10,0,3,-19
O=C(Nc1ccc2oc(-c3cccnc3)nc2c1)c1ccco1,5,10,-427,-8,-6
COC1=CC(=O)C(O)=C/C1=C\C=C\c1ccccc1,·,111*,·,-32,·
Cn1c(=O)sc2cc(S(=O)(=O)NCC3(c4ccccc4)CCOCC3)ccc21,·,8,·,-22,·
CC1=Nc2ccccc2N=C(NC(=O)CN2CCN(c3ccccc3)CC2)C1c1ccccc1 (stereo not drawn),-4,2,57*,7,-18
COC(=O)/C(C)=C/CC12OC(C)(C)C3CC(C=C4C(=O)c5cc6c(c(CCC(C)(C)Cl)c5OC431)OC1(C)CCC(=C(C)C)C6C1)C2=O (stereo not drawn),·,13,·,0,·
COc1ccccc1S(=O)(=O)Cc1ccc(C(=O)NCCN2CCCCCC2)o1,10*,3,-3,-15,-19
N#CC1(c2ccc(NC(=O)c3ccccc3)cc2)CCCC1,13*,9,-17,-28,-16
CC1CN(c2nc3c(c(=O)[nH]2)CCN(Cc2ccc(C(C)C)cc2)C3)CC(C)O1 (stereo not drawn),·,·,·,-2,·
COc1ccccc1CNC(=O)c1csc(Cc2ccc(Cl)cc2)n1,-1,15,0,62*,2
O=C1CN=C(Nc2ccccc2Cl)N1c1ccccc1,4,14,0,8,-7
CC(=O)NC1(c2ccc(F)cc2)CCN(CC(=O)NCC2CC2)CC1,·,·,·,1,·
CCOc1ccc(NC(=O)Cn2sc3nc(C)cc(C)c3c2=O)cc1,·,122*,-16,-41,0
COC1CCC(C(=O)N2CCC(n3nc(-c4ccoc4C)oc3=O)CC2)CC1 (stereo not drawn),·,5,·,18,·
SMILES,Efa HMGR inh,EP2 antag,m-calpain inh,EP2 mod,Furin inh
Cc1ccc(N(CC(=O)N2CCOCC2)S(=O)(=O)c2ccccc2)cc1,12*,8,11,28,-7
CC1CCCN(c2nc3c(c(=O)[nH]2)CN(Cc2ccc(N4CCOCC4)cc2)CC3)C1 (stereo not drawn),·,2,·,-14,·
C[C@H](CCC(=O)O)[C@H]1CC[C@H]2[C@@H]3CC[C@@H]4C[C@H](O)CC[C@]4(C)[C@H]3C[C@H](O)[C@]12C,·,12,·,·,·
NCOC(=O)Cc1ccc(Br)cc1,·,54*,·,10,·
CC1=CC(C)(C)N2C(=O)C3(NCCc4c3[nH]c3ccccc43)c3cc(C)cc1c32 (stereo not drawn),·,4,-7,-16,-20
Cc1nnc(SCC(=O)N2CC(=O)Nc3ccccc32)n1C,0,9,-43,12,-2
Cc1cc2nc(-c3ccc(SCC(=O)N4CCOCC4)nc3)[nH]c2cc1C,-4,13,-351,-10,-15
Cc1onc(-c2ccccc2)c1C(=O)NCc1ccco1,-2,10,-1,0,-23
Cc1ccc(Cn2cc(/C=C/c3nc(O)c([N+](=O)[O-])c(=O)[nH]3)c3ccccc32)cc1,·,11,·,-19,·
